Among the data in PubChem BioAssay (Tox21) are Potency and outcome values, retold here.

Assay [1] is described as follows: qHTS assay to identify small molecule antagonists of the sonic hedgehog signaling (Shh) pathway (AID 1259369). Further: nearly all actives have a fitted effect of over 45% in size. Further: potency means the concentration at half of the fitted maximal effect. Put shortly: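 NIH/3T3-derived Gli1-Luc reporter cells plated 4 h, dosed with compound, then stimulated with conditioned medium for 24 h at 37 C. Firefly luciferase luminescence read after 30 min with detection reagent at room temperature.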
(In general: In qHTS, concentration-response curves come from the screen itself.)

Assay [2] in a line: qHTS assay to identify small molecule agonists of the androgen receptor (AR) signaling pathway in the presence of an antagonist - cell viability counter screen (AID 1259379; active means well fitted curve in the direction sought with a large enough effect in the repeat runs; an effect the other way counts as inactive or inconclusive; further: nearly all actives have a fitted effect of over 25% in size; further: potency means the concentration at half of the fitted maximal effect). Put shortly:
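MDA-kb2 cells (MMTV-luciferase, AR/GR), 3,000/well, 5 h attachment, then 3.0 µM nilutamide (final) and compounds at 15 concentrations. Viability by CellTiter-Fluor fluorescence after 16 h at 37 °C, 0% CO2, in the reporter wells.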

The nature of assay [3]: qHTS assay to identify small molecule agonists of the estrogen receptor beta (ER-beta) signaling pathway - cell viability counter screen (AID 1259380; active means well fitted curve in the direction sought with a large enough effect in the repeat runs; an effect the other way counts as inactive or inconclusive; further: nearly all actives have a fitted effect of over 30% in size; further: potency means the concentration at half of the fitted maximal effect). In a few lines: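 ER-beta-UAS-bla HEK293T cells in medium with 2% charcoal-stripped FBS, pre-incubated 6 hr, then treated 16 hr at 37C. Cytotoxicity read in the same wells by CellTiter-Glo luminescence after 30 min at room temperature.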

In assay [4] the target is Estrogen receptor (Homo sapiens) (UniProt P03372). The experiment in a line: qHTS assay to identify small molecule agonists of the estrogen receptor alpha (ER-alpha) signaling pathway in the presence of an antagonist (AID 1259383). Further: nearly all actives have a fitted effect of over 15% in size. Further: potency means the concentration at half of the fitted maximal effect. On activation: top concentration of the series differs between compounds. In a few lines: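 VM7Luc4E2 cells express endogenous full-length ER-alpha with an ERE-luciferase reporter and were hormone-deprived for 5 days. Compounds at 15 concentrations were added with 10.0nM ICI-182,780 for 22hr at 37C. Luminescence was read with ONE-Glo.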

Assay [5] is described as follows: qHTS assay to identify small molecule agonists or antagonists of the thyroid stimulating hormone receptor (TSHR) signaling pathway - wild type cell line counter screen (AID 1259384). Put shortly: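 Wild-type Hek293 cells, 800/well, 18 h at 37C, then compound with Ro20-1724 for 30 min RT. cAMP by HTRF (cAMP-d2/anti-cAMP cryptate), 1 h RT, fluorescence read. 15 concentrations, triplicates.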

For assay [6], the target named is Estrogen receptor beta (Homo sapiens) (UniProt Q92731). Description: qHTS assay to identify small molecule agonists of the estrogen receptor beta (ER-beta) signaling pathway (AID 1259377; active means well fitted activation curve with a large enough effect in the signal ratio in the repeat runs, not every such curve was filed as active; the % refers to the signal ratio). Put shortly:
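qHTS in ER-beta-UAS-bla HEK293T cells: 6 hr settling, then 16 hr compound at 37C, then LiveBLAzer substrate 2 h at RT before fluorescence reading.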

Assay [7] shares this target. Description: qHTS assay to identify small molecule antagonists of the estrogen receptor beta (ER-beta) signaling pathway (AID 1259378; active means well fitted inhibition curve with a large enough effect in the signal ratio in the repeat runs, not every such curve was filed as active; the % refers to the signal ratio). In a few lines: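 ER-beta-UAS-bla HEK293T cells in 2% charcoal-stripped FBS medium treated with compound plus 1nM final 17-beta-estradiol for 16 hr at 37C. Beta-lactamase reporter read by FRET substrate fluorescence after 2 hours at room temperature.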

A short description of assay [8]: qHTS assay to identify small molecule antagonists of the estrogen receptor beta (ER-beta) signaling pathway - cell viability counter screen (AID 1259382; active means well fitted curve in the direction sought with a large enough effect in the repeat runs; an effect the other way counts as inactive or inconclusive; further: nearly all actives have a fitted effect of over 55% in size; further: potency means the concentration at half of the fitted maximal effect). Put shortly:
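ER-beta-UAS-bla HEK293T cells in 2% charcoal-stripped FBS medium, treated with compound plus 1 nM 17-beta-estradiol for 16 h at 37C. Viability read by CellTiter-Glo luminescence after 30 min at room temperature in the same wells.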

Assay [9] deals with Androgen receptor (Homo sapiens) (UniProt P10275). The experiment in a line: qHTS assay to identify small molecule agonists of the androgen receptor (AR) signaling pathway in the presence of an antagonist (AID 1259381). Further: nearly all actives have a fitted effect of over 15% in size. In a few lines: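 MDA-kb2 cells carrying MMTV-luciferase (AR/GR responsive), 3,000 cells/well, co-treated with 3.0 uM nilutamide final. Compounds at 15 concentrations, 16 hr at 37C without CO2. Luciferase luminescence read after 30 min with ONE-Glo.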

Molecules are shown by their SMILES. Several values for one entry are separate records, joined by “and”; a condition that tells them apart may be missing. Equal values may be shown once. Inconclusive results are not listed. A structure can be active in one record and inactive in another. Activity calls are given as the source filed them. Unless noted, the call rests on the fitted dose curve.

Sequence of Estrogen receptor (Homo sapiens) (P03372 whole entry, looked up): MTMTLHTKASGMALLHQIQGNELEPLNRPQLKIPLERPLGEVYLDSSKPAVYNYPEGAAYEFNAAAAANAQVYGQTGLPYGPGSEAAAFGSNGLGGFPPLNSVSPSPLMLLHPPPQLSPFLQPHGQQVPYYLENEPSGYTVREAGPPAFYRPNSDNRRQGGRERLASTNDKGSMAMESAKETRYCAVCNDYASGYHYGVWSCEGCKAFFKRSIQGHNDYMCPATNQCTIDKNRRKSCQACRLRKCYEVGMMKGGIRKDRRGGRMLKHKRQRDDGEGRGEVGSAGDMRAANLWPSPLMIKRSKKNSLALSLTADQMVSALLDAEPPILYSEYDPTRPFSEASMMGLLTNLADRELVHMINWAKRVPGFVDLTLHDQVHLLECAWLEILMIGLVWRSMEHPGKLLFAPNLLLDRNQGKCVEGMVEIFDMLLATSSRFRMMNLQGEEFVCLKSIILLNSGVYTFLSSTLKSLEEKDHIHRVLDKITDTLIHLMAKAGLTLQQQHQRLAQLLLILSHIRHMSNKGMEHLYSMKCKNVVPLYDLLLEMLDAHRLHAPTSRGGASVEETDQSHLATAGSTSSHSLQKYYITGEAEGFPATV
Sequence of Androgen receptor (Homo sapiens) (P10275 whole entry, looked up): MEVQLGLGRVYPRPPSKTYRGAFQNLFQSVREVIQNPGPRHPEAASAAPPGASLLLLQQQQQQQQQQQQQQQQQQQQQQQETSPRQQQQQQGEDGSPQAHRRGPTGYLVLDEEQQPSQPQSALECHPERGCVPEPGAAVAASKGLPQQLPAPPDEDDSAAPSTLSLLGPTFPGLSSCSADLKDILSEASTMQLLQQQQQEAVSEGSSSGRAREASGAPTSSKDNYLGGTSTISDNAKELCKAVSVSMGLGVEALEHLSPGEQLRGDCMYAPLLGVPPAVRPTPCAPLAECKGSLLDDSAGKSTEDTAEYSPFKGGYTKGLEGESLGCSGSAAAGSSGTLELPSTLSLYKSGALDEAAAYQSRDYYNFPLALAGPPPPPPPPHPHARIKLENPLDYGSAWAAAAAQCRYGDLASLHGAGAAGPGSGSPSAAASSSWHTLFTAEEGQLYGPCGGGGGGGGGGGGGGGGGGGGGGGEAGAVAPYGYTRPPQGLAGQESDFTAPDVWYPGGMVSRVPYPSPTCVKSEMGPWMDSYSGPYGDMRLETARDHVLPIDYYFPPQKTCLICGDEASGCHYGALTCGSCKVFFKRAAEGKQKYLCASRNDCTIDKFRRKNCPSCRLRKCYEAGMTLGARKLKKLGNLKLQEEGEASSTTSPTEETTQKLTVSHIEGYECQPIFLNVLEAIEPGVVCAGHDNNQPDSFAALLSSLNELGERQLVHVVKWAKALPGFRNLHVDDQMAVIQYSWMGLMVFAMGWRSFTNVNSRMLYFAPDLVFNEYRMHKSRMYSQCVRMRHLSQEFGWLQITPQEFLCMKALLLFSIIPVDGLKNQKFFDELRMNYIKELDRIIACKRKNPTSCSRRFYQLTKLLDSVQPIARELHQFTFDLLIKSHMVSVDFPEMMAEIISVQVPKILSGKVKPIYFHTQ
Sequence of Estrogen receptor beta (Homo sapiens) (Q92731 whole entry, looked up): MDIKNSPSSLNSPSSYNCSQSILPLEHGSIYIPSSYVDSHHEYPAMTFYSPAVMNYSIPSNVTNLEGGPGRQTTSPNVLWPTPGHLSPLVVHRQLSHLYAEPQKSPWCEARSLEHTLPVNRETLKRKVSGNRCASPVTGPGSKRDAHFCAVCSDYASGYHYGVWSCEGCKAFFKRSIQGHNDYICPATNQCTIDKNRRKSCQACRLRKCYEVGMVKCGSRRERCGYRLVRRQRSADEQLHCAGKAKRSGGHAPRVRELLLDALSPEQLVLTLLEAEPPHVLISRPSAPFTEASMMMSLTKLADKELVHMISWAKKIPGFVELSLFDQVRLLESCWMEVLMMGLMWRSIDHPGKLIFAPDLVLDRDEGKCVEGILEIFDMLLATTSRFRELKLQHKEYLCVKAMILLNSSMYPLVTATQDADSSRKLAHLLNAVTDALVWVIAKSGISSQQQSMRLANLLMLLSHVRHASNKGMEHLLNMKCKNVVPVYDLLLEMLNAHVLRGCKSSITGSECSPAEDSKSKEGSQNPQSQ

Regarding `O=C(CCl)NCO`, the Potency entry in assay [1], in assay [2], in assay [3] and in assay [4] was “inactive” each time. For the same compound, the compound was classed as inactive in [5].
In the case of `CCOC(=O)C(Cl)Cc1cc(-n2nc(C)n(C(F)F)c2=O)c(F)cc1Cl` (stereo unspecified), the Potency result in assay [1], in [6], in assay [2], in [3] and in assay [4] was “inactive” each time. The call in assay [7] was inactive.
Regarding `CC[C@H](N)c1ccccc1`, the Potency result in assay [1], in [2], in [3], in assay [8] and in assay [4] was “inactive” throughout. For the same compound, the result in [7] and in [5] was inactive.
For `CN(C)C1CCCCC1`, the Potency entry in assay [1], in assay [2], in assay [3] and in [4] was “inactive” each time.
Take `COC1=CC(=O)O[C@@H](/C=C/c2ccccc2)C1`: the Potency result in [6], in assay [2] and in assay [8] was “inactive” in each case. Moreover, the compound was classed as inactive in assay [5].
Regarding `C=CCN1CC[C@]23CCCC[C@H]2[C@H]1Cc1ccc(O)cc13`, the Potency entry in assay [1], in assay [3] and in [8] was “inactive” throughout.
In the case of `CC1NCCOC1c1ccccc1` (stereo unspecified), the Potency result in [1], in [6], in assay [3] and in assay [4] was “inactive” each time. Besides, the outcome in [7] and in assay [5] was inactive.
Regarding `CCC1(CC)C(=O)C=CNC1=O`, the Potency result in assay [1], in assay [6], in assay [2], in assay [3], in assay [8] and in assay [4] was “inactive” each time. Moreover, the outcome in [5] was inactive.
Regarding `CCN(CC)C1CCCCC1`, the Potency entry in assay [1], in assay [2], in assay [3], in [9], in assay [8] and in assay [4] was “inactive” in each case. Moreover, the result in assay [7] was inactive.
As for `C=CC1(C)OC(=O)N(c2cc(Cl)cc(Cl)c2)C1=O` (stereo unspecified), the Potency in assay [1] was 21.6 µM (active) and inactive; in assay [3], 27.1 µM (active) and 21.7 µM (active); in assay [8], 54.2 µM (active) and inactive. Further, the outcome in assay [7] and in [5] was inactive. Besides, the Potency entry in [2] and in [4] was “inactive” in each case.
For the compound `BrCCc1ccccc1`, the Potency entry in [1], in assay [2] and in assay [3] was “inactive” in each case. In addition, the compound was called inactive in [7] and in assay [5].
Regarding `CON(C)C(=O)Nc1ccc(Br)c(Cl)c1`, the result in assay [7] and in [5] was inactive. Besides, the Potency entry in assay [2] and in assay [8] was “inactive” throughout.
For `CCCC[N+](=O)[O-]`, the Potency result in assay [1], in [2], in assay [3], in assay [8] and in [4] was “inactive” in each case.
Regarding `COc1cccc(C=O)c1`, the Potency entry in assay [1], in assay [2], in assay [3], in assay [8] and in assay [4] was “inactive” each time. Further, the call in [7] and in assay [5] was inactive.
With `C[C@H]1CCCC(=O)CCC/C=C/c2cc(O)cc(O)c2C(=O)O1`, the Potency in assay [1] is 14.8 µM (active) and inactive; in assay [2], 46.8 µM (active) and inactive; in [4], 41.7 nM (active) and 56.3 nM (active). The Potency entry in assay [3], in [9] and in assay [8] was “inactive” throughout.
For the compound `CCSC(=O)Cl`, the Potency result in [6], in [2], in assay [9] and in [4] was “inactive” in each case. The compound was classed as inactive in assay [7] and in [5].
With `C(COCC1CO1)OCC1CO1` (stereo unspecified), the Potency in [1] was 34.4 µM (active). Further, the Potency result in assay [2], in assay [3], in assay [8] and in assay [4] was “inactive” throughout. In assay [5], the result was inactive.
For `CN1C(=O)COc2c(C(=O)NC3CN4CCC3CC4)cc(Cl)cc21` (stereo unspecified), the Potency result in assay [1], in [2], in assay [3] and in [4] was “inactive” in each case.
In the case of `CC(O)CCl` (stereo unspecified), the Potency entry in [1], in assay [2], in assay [3] and in [4] was “inactive” in each case. For the same compound, the call in assay [7] and in assay [5] was inactive.
Take `ClCOCCl`: the Potency result in [1], in [2], in assay [3], in assay [8] and in assay [4] was “inactive” each time. Moreover, in assay [7], the compound was called inactive.
Consider `CC#Cc1cc(C)nc(Nc2ccccc2)n1`, for which the Potency entry in [2], in assay [8] and in assay [4] was “inactive” throughout.
On to `Nc1c(Cl)c(F)nc(OCC(=O)O)c1Cl`, for which the Potency entry in [6], in [3], in assay [9], in assay [8] and in assay [4] was “inactive” each time. In addition, the compound was classed as inactive in assay [7] and in [5].
In the case of `O=C(O)C(Cl)Br` (stereo unspecified), the Potency result in assay [1], in [2] and in assay [8] was “inactive” in each case. Besides, the outcome in [7] was inactive.
`NC1(c2ccccc2)CCCCC1`: the Potency result in assay [1], in [2], in assay [3], in [8] and in assay [4] was “inactive” each time.
Take `CN(C)CCN(C)C`: the Potency result in assay [1], in assay [3] and in [4] was “inactive” each time. Besides, the result in assay [7] and in assay [5] was inactive.
Turning to `CCOc1cc(OP(=S)(OC)OC)nc(CC)n1`, the call in assay [7] and in assay [5] was inactive. Moreover, the Potency result in [2], in assay [8] and in assay [4] was “inactive” each time.
Consider `O=[N+]([O-])CCO`, for which the Potency entry in assay [1], in assay [2], in assay [3], in assay [8] and in assay [4] was “inactive” in each case.
As to `O=C1CCCCC1Cl` (stereo unspecified), the Potency entry in [1], in [3] and in assay [8] was “inactive” in each case. The compound was classed as inactive in [7].
On to `C[C@H](N)C(=O)c1ccccc1`, for which the Potency result in assay [1], in assay [6], in assay [2], in assay [3], in assay [9] and in assay [4] was “inactive” in each case.
As for `CCNP(=S)(OC)O/C(C)=C/C(=O)OC(C)C` (stereo unspecified), the Potency entry in assay [1], in assay [2], in assay [3], in assay [8] and in assay [4] was “inactive” each time. The compound was called inactive in [7].
